Assay results taken from PubChem BioAssay.
Activity calls are given as the source filed them.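 The calls were made as follows: active = viability loss from added drug above about 55%, and viability with drug at most 40%, in both replicates (limit read from the data, passing the limit was not always enough); inconclusive = both conditions met in only one replicate; inactive = neither replicate meets both conditions.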

Assay: reversal of MRP1-mediated doxorubicin resistance, pilot screen, H69AR cells, doxorubicin co-treatment (AID 601)
Conditions: H69AR cells + 2 uM doxorubicin, CellTiter-Glo, 72 h; at 10 µM; stronger effect = higher value

Row | Compound | differential viability (reversal)
1 | CN(Cc1cccs1)c1ncnc2sccc12 | -0.54% (inactive)
2 | CCOC(=O)N1CCN(C(=O)CN(c2ccc(C)cc2)S(=O)(=O)c2c(C)noc2C)CC1 | -0.005% (inactive)
3 | Cc1c2c(nc3nc4ccccc4n13)CC(C)(C)CC2=O | 36.9% (inactive)
4 | COc1ccccc1OC(=O)c1ccc2nsnc2c1 | 11.6% (inactive)
5 | CCN(CCCNC(=O)c1cn(CC)c2ccc(S(=O)(=O)N(C)C)cc2c1=O)c1cccc(C)c1 | 60.4% (active)
6 | O=C(O)C1CC(=O)N(c2ccc(OCc3ccccc3Cl)cc2)C1 (stereo not given) | 8.43% (inactive)
7 | C=CCOc1ccc(C2C(C(=O)c3ccco3)=C(O)C(=O)N2Cc2cccnc2)cc1 (stereo not given) | 2.87% (inactive)
8 | [N-]=[N+]=CC(=O)CC(c1ccccc1)N1C(=O)c2ccccc2C1=O (stereo not given) | 5.81% (inactive)
9 | CCC1(c2ccc(F)cc2)NC(=O)N(CC(=O)c2ccc[nH]2)C1=O (stereo not given) | 9.76% (inactive)
10 | c1csc(-c2nc3nc4ccccc4nc3n2Cc2ccc3c(c2)OCO3)c1 | 16.4% (inactive)
11 | Cc1n[nH]c(C)c1S(=O)(=O)N1CCN(c2ccccn2)CC1 | 3.44% (inactive)
12 | Cn1c(=O)c2c(nc(NCCc3ccccc3)n2CC(=O)NCCc2ccccc2)n(C)c1=O | 8.86% (inactive)
13 | Cc1cc(Br)ccc1NC(=O)CCN1C(=O)c2ccncc2C1=O | 3.85% (inactive)
14 | COc1ccccc1Oc1coc2c(CN3CCN(C)CC3)c(O)ccc2c1=O | 14.9% (inactive)
15 | O=C(Nc1ccccc1N1CCN(c2ccc(F)cc2)CC1)c1ccccc1 | 9.15% (inactive)
16 | c1ccc(Cc2ccc(OCCn3cncn3)cc2)cc1 | 14.6% (inactive)
17 | Cc1cccc(Nc2nc3c(c(=O)n(C)c(=O)n3C)n2Cc2ccccc2)c1 | -0.855% (inactive)
18 | Cc1nn(C)c(C)c1CNC(=O)c1cc2n(n1)C(C(F)(F)F)CC(c1cccs1)N2 (stereo not given) | 18.2% (inactive)
19 | COc1ccc(CNc2nc3nc(C)cc(C)n3n2)cc1OC | 5.1% (inactive)
20 | CCOC(=O)c1ccc(N2C(=O)C3CC=CCC3C2=O)cc1 (stereo not given) | 7.42% (inactive)

Row | Compound | differential viability (reversal)
21 | CC(C(=O)NCCCN1CCOCC1)n1cccc1C(=O)c1ccccc1 (stereo not given) | 5.71% (inactive)
22 | Cc1nc(NC2=NCN(CC3CCCO3)CN2)nc2ccccc12 (stereo not given) | -13.8% (inactive)
23 | COCCOC(=O)C1=C(N)OC2=C(C(=O)CC(C)(C)C2)C1c1cccnc1 (stereo not given) | 7.16% (inactive)
24 | CC(C)(C)NCc1cc2ccccc2[nH]c1=O | 9.9% (inactive)
25 | COc1ccc(-c2noc(-c3cc(Cl)ccc3Cl)n2)cc1OC | 18.4% (inactive)
26 | CCC(=O)Nc1ccc(Cl)c(NC(=O)C(C)C)c1 | 7.54% (inactive)
27 | COC(=O)c1cc2ccsc2n1CC(=O)Nc1cc(C)cc(C)c1 | -0.08% (inactive)
28 | COc1ccc(-c2nnc(SCC#N)o2)cc1 | 13.6% (inactive)
29 | Cc1nc(C)c(C(=O)C2=C(O)C(=O)N(CCN3CCOCC3)C2c2cccnc2)s1 (stereo not given) | 10.4% (inactive)
30 | Cc1ccc(NC(=O)CCC(=O)OCC(F)(F)C(F)F)cc1 | -1.04% (inactive)
31 | CN(C)c1ccc2c(c1)OC(N)=C(C#N)C2c1cccc(F)c1 (stereo not given) | -41% (inactive)
32 | CCN1CCN(CCCNC(=O)C2c3ccccc3C(=O)N(C)C2c2ccc(OC)cc2)CC1 (stereo not given) | 16.8% (inactive)
33 | Cc1oc(-c2ccc(Cl)cc2)nc1CS(=O)CC(=O)NCCCN(C)C1CCCCC1 (stereo not given) | 10.8% (inactive)
34 | CC(C)CCN1CC(C(=O)NCc2ccccc2)CC1=O (stereo not given) | 1.32% (inactive)
35 | CC1CCN(S(=O)(=O)c2ccc3[nH]cc(C(=O)NCCN4CCOCC4)c(=O)c3c2)CC1 | 2.28% (inactive)
36 | Cc1ccc(S(=O)(=O)N(C)Cc2cc3ccccc3[nH]c2=O)cc1 | 3.6% (inactive)
37 | CC(=O)N1CCN(c2ccc(S(=O)(=O)N3CCCCC3)cn2)CC1 | 3.99% (inactive)
38 | CCOC(=O)c1cnc(-n2nc(C)cc2C)nc1Nc1cccc(C(C)=O)c1 | -9.45% (inactive)
39 | Fc1ccc(NCc2nnc(SCc3nnc(-c4ccccc4)o3)n2CC2CCCO2)cc1 (stereo not given) | -18.4% (inactive)
40 | O=C1Nc2ccccc2OC1CC(=O)N1CCCC1 (stereo not given) | 11.9% (inactive)

Same assay, conditions: H69AR cells + 2 uM doxorubicin, CellTiter-Glo, 72 h; measured here: viability with 2 uM doxorubicin; at 10 µM; stronger effect = lower value

Row | Compound | viability [%]
41 | CN(Cc1cccs1)c1ncnc2sccc12 | 93
42 | CCOC(=O)N1CCN(C(=O)CN(c2ccc(C)cc2)S(=O)(=O)c2c(C)noc2C)CC1 | 86.1
43 | Cc1c2c(nc3nc4ccccc4n13)CC(C)(C)CC2=O | 34
44 | COc1ccccc1OC(=O)c1ccc2nsnc2c1 | 88.4
45 | CCN(CCCNC(=O)c1cn(CC)c2ccc(S(=O)(=O)N(C)C)cc2c1=O)c1cccc(C)c1 | 19.6
46 | O=C(O)C1CC(=O)N(c2ccc(OCc3ccccc3Cl)cc2)C1 (stereo not given) | 81.6
47 | C=CCOc1ccc(C2C(C(=O)c3ccco3)=C(O)C(=O)N2Cc2cccnc2)cc1 (stereo not given) | 88
48 | [N-]=[N+]=CC(=O)CC(c1ccccc1)N1C(=O)c2ccccc2C1=O (stereo not given) | 97
49 | CCC1(c2ccc(F)cc2)NC(=O)N(CC(=O)c2ccc[nH]2)C1=O (stereo not given) | 86.9
50 | c1csc(-c2nc3nc4ccccc4nc3n2Cc2ccc3c(c2)OCO3)c1 | 61.6
51 | Cc1n[nH]c(C)c1S(=O)(=O)N1CCN(c2ccccn2)CC1 | 99.8
52 | Cn1c(=O)c2c(nc(NCCc3ccccc3)n2CC(=O)NCCc2ccccc2)n(C)c1=O | 70.2
53 | Cc1cc(Br)ccc1NC(=O)CCN1C(=O)c2ccncc2C1=O | 91.7
54 | COc1ccccc1Oc1coc2c(CN3CCN(C)CC3)c(O)ccc2c1=O | 84.7
55 | O=C(Nc1ccccc1N1CCN(c2ccc(F)cc2)CC1)c1ccccc1 | 84.6
56 | c1ccc(Cc2ccc(OCCn3cncn3)cc2)cc1 | 80.4
57 | Cc1cccc(Nc2nc3c(c(=O)n(C)c(=O)n3C)n2Cc2ccccc2)c1 | 97.5
58 | Cc1nn(C)c(C)c1CNC(=O)c1cc2n(n1)C(C(F)(F)F)CC(c1cccs1)N2 (stereo not given) | 93.9
59 | COc1ccc(CNc2nc3nc(C)cc(C)n3n2)cc1OC | 103
60 | CCOC(=O)c1ccc(N2C(=O)C3CC=CCC3C2=O)cc1 (stereo not given) | 91.9

Row | Compound | viability [%]
61 | CC(C(=O)NCCCN1CCOCC1)n1cccc1C(=O)c1ccccc1 (stereo not given) | 89.3
62 | Cc1nc(NC2=NCN(CC3CCCO3)CN2)nc2ccccc12 (stereo not given) | 98.9
63 | COCCOC(=O)C1=C(N)OC2=C(C(=O)CC(C)(C)C2)C1c1cccnc1 (stereo not given) | 91.9
64 | CC(C)(C)NCc1cc2ccccc2[nH]c1=O | 83.3
65 | COc1ccc(-c2noc(-c3cc(Cl)ccc3Cl)n2)cc1OC | 88.1
66 | CCC(=O)Nc1ccc(Cl)c(NC(=O)C(C)C)c1 | 103
67 | COC(=O)c1cc2ccsc2n1CC(=O)Nc1cc(C)cc(C)c1 | 84.8
68 | COc1ccc(-c2nnc(SCC#N)o2)cc1 | 89.1
69 | Cc1nc(C)c(C(=O)C2=C(O)C(=O)N(CCN3CCOCC3)C2c2cccnc2)s1 (stereo not given) | 87
70 | Cc1ccc(NC(=O)CCC(=O)OCC(F)(F)C(F)F)cc1 | 104
71 | CN(C)c1ccc2c(c1)OC(N)=C(C#N)C2c1cccc(F)c1 (stereo not given) | 75.7
72 | CCN1CCN(CCCNC(=O)C2c3ccccc3C(=O)N(C)C2c2ccc(OC)cc2)CC1 (stereo not given) | 93.2
73 | Cc1oc(-c2ccc(Cl)cc2)nc1CS(=O)CC(=O)NCCCN(C)C1CCCCC1 (stereo not given) | 76.3
74 | CC(C)CCN1CC(C(=O)NCc2ccccc2)CC1=O (stereo not given) | 91.2
75 | CC1CCN(S(=O)(=O)c2ccc3[nH]cc(C(=O)NCCN4CCOCC4)c(=O)c3c2)CC1 | 94.1
76 | Cc1ccc(S(=O)(=O)N(C)Cc2cc3ccccc3[nH]c2=O)cc1 | 87.9
77 | CC(=O)N1CCN(c2ccc(S(=O)(=O)N3CCCCC3)cn2)CC1 | 84.6
78 | CCOC(=O)c1cnc(-n2nc(C)cc2C)nc1Nc1cccc(C(C)=O)c1 | 97.5
79 | Fc1ccc(NCc2nnc(SCc3nnc(-c4ccccc4)o3)n2CC2CCCO2)cc1 (stereo not given) | 97.3
80 | O=C1Nc2ccccc2OC1CC(=O)N1CCCC1 (stereo not given) | 90.5
